D3 antag – antagonists of human D3 dopamine receptor | P35462 | D3R cells, DiscoveRx beta-arrestin luminescence, antagonist mode; active compounds read low | max response, negative = inhibition, % | actives 2.5% (n = 360,000); in the data active = max response below about -50%; inconclusive = no clear call, values can overlap the other calls
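Cells expressing the human receptor were seeded at 1500 cells/well, incubated overnight at 37 degrees C in 5% CO2, then exposed to library compounds with dopamine controls for 90 minutes at 37 degrees C before luminescent detection.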
LDHA inh – LDHA (human) enzyme inhibition. actives 0.15% (n = 480,000). activity change, % (values are at about 110 or 230 µM). purified LDHA, NADH/diaphorase-resazurin fluorescence; active compounds read low; in the data active = activity change below about -30%; inconclusive = mostly about -25% to -30%
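Resorufin fluorescence (ex540/em590), read at 0 and 20 min after diaphorase/resazurin addition, reports the NADH left after a 5 min room-temperature reaction of 2 nM human LDH5 with 0.06 mM NADH and 0.2 mM pyruvate.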
D3 ag – agonists of human D3 dopamine receptor | P35462 | D3R DiscoveRx beta-arrestin cells, luminescence, 90 min | max activation, % | actives 0.58% (n = 410,000) | AID 652048; in the data active = max activation above about 30%
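Agonist mode: compounds and dopamine controls were applied to plated cells for 90 min at 37 degrees C after an overnight attachment at 1500 cells/well. Luminescent read-out followed 30 - 60 minutes at room temperature with DiscoveRx detection reagent.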
PI4K2A block – PI4K2A (human) kinase inhibition. Q9BTU6. purified PI4K2A, ADP-Glo luminescence, 1 h; active compounds read low. activity change, negative = inhibition, % at 76.9 µM. actives 0.13% (n = 420,000). AID 1346378; in the data active = activity change below about -50%; inconclusive = mostly about -30% to -49%
Target sequence (Q9BTU6 whole entry, looked up): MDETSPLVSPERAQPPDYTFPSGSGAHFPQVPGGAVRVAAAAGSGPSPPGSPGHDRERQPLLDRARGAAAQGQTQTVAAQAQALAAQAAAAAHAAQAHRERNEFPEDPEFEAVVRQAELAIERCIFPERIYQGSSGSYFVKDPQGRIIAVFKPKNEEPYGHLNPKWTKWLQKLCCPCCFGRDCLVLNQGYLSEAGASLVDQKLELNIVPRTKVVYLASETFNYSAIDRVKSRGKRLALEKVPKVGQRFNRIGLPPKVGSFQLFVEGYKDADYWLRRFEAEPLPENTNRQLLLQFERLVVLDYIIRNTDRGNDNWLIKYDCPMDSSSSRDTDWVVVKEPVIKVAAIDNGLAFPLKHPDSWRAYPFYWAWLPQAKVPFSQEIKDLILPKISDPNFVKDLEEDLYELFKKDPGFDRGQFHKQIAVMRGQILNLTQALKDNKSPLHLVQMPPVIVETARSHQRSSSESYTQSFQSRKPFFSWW
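PI4K2A activity was measured by ADP-Glo luminescence: enzyme (4 ug/mL stock) and phosphatidylinositol (1.2 mM stock) in Tris pH 7.5/MgCl2/EGTA/Triton X-100 buffer were reacted with ATP (300 microM stock) for one hour at ambient temperature.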
PI5P4K alpha inh – PI5P4K alpha (human) kinase inhibition; max response, %; PI5P4Kalpha enzyme, ADP-Glo luminescence, 60 min; active compounds read low; actives 1.2% (n = 330,000); AID 652105; P48426; active = max response of -50% or lower; inconclusive = between -30% and -50%; inactive = -30% or higher; also: value at the top dose of about 77 µM
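Luminescence from ADP-Glo served as readout of PI5P4Kalpha activity in a qHTS format. Reaction: enzyme, substrate, compound, ATP at 5 microM final, 60 min at RT.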
A number is an active result; ! = a repeat was not active. An excerpt weighted towards active compounds, which were near 3.3% of everything screened.

For CS(=O)(=O)c1ncc(Cl)c(C(=O)Nc2ccc(N3CCOCC3)cc2)n1 the results were D3 antag -77.9, LDHA inh inactive, D3 ag inactive and PI4K2A block inactive.
`CCCCNCCOc1ccccc1-c1ccccc1` gave D3 antag -98.8, LDHA inh inactive, D3 ag inactive, PI4K2A block inactive and PI5P4K alpha inh inactive.
`CC(C)Nc1nc(-c2ccccc2F)c2sc(-c3ccccc3)cc2n1` gave D3 antag inactive, LDHA inh inactive, D3 ag inactive, PI4K2A block inactive and PI5P4K alpha inh inactive.
`O=C(NCCN1CCC(n2c(=O)[nH]c3ccccc32)CC1)c1cccnc1` gave D3 antag inactive, LDHA inh inactive, D3 ag inactive, PI4K2A block inactive and PI5P4K alpha inh inactive.
`O=C(NCCNC(=O)c1ccco1)c1ccc(F)cc1` gave D3 antag inactive, LDHA inh inactive, D3 ag inactive, PI4K2A block inactive and PI5P4K alpha inh inactive.
`Cn1nc(C(=O)NC2CCCCCC2)c(Cl)c1C(F)(F)F` gave LDHA inh inactive.
For CCN1CCN(CCCOc2ccc(Cl)cc2Br)CC1 the results were D3 antag inconclusive, LDHA inh inconclusive, D3 ag inactive, PI4K2A block inactive and PI5P4K alpha inh inactive.
`CCOc1ccc(N(C)c2ccc(/C=C3/SC(=S)NC3=O)cc2)cc1` gave D3 antag inactive, LDHA inh inactive, D3 ag inactive, PI4K2A block inactive and PI5P4K alpha inh -55.2.
COc1cn(CC(=O)Nc2ccc(C(N)=O)cc2)c(CSc2ccc(F)cc2)cc1=O was read as LDHA inh inactive.
`CCNc1cc(C)nc(Nc2ccc(NC(=O)c3ccccc3F)cc2)n1` gave LDHA inh inactive.
CCCCc1cc(=O)oc2c(C)c(OCC(=O)OC(C)(C)C)ccc12 was read as LDHA inh inactive.
For NS(=O)(=O)c1ccccc1 the results were D3 antag inactive, LDHA inh inactive, D3 ag inactive, PI4K2A block inactive and PI5P4K alpha inh inactive.
N#CCSc1ncnc2ccccc12 was read as D3 antag -55, LDHA inh inactive, D3 ag inactive, PI4K2A block inactive and PI5P4K alpha inh inactive.
Screening COc1ccc(-n2nnnc2C(c2cccc(OC)c2OC)N2CCN(C/C=C/c3ccccc3)CC2)cc1 (configuration not stated) returned D3 antag -85.8, LDHA inh inactive, D3 ag inactive, PI4K2A block inactive and PI5P4K alpha inh inactive.
Screening CC(=O)Oc1ccc(C(=O)Nc2cccc(NC(=O)c3ccco3)c2)cc1 returned D3 antag -76, LDHA inh inactive, D3 ag inactive, PI4K2A block inactive and PI5P4K alpha inh inactive.
CCC(C)(C)n1nnnc1CN(Cc1cccs1)Cc1cc2cc(OC)ccc2[nH]c1=O was read as D3 antag inactive, LDHA inh inactive, D3 ag inactive and PI4K2A block inactive.
`C/C=C/c1ccccc1OCCCN1CCC(C(O)(c2ccccc2)c2ccccc2)CC1` gave PI4K2A block inactive.
For COc1cc2[nH]c(=O)n(CCC(=O)NCCCN3CCN(c4ccccc4F)CC3)c(=O)c2cc1OC the results were D3 antag inconclusive, LDHA inh inactive, D3 ag 30.4, PI4K2A block inactive and PI5P4K alpha inh inactive.
CCNC(=O)Cc1ccc(S(=O)(=O)N2CCCCC2)cc1 was read as LDHA inh inactive.
O=C(OCC(O)C(O)C(O)C(SCc1ccccc1)SCc1ccccc1)c1ccccc1 (configuration not stated) was read as D3 antag -67, LDHA inh inactive, D3 ag inactive, PI4K2A block inactive and PI5P4K alpha inh inactive.
`Cc1oc(-c2ccccc2)nc1C(=O)NCC(C)N1CCOCC1` (configuration not stated) gave LDHA inh inactive.
`Cc1ccccc1C(=O)N/N=C/c1ccc([N+](=O)[O-])s1` gave D3 antag inactive, LDHA inh inactive, D3 ag inactive and PI4K2A block inactive.
For CCNc1ccc(S(=O)(=O)N(C)C)cc1[N+](=O)[O-] the results were D3 antag inactive, LDHA inh -37, D3 ag inactive, PI4K2A block inactive and PI5P4K alpha inh inactive.
For O=C(NC(NC(=S)Nc1ccc(Cl)cc1Cl)C(Cl)(Cl)Cl)c1cccc([N+](=O)[O-])c1 (configuration not stated) the results were D3 antag -58, LDHA inh inactive, D3 ag inactive and PI4K2A block inactive.
Screening O=C(Cc1c[nH]c2ccccc12)N1CCN(C(=O)NC2CCCC2)CC1 returned LDHA inh inactive.
`COCCN1C[C@@H](CO)O[C@@H](n2cnc3c(N4CCCC4)ncnc32)C1` gave D3 antag inactive, LDHA inh inactive, D3 ag 87.5, PI4K2A block inactive and PI5P4K alpha inh inactive.
CC(C)(C)NC(=O)/C(=C/c1ccco1)c1ccccc1 was read as D3 antag inactive, LDHA inh inactive, D3 ag inactive, PI4K2A block inactive and PI5P4K alpha inh inactive.
`OCC[C@H]1C[C@H](O)[C@@H](O)[C@]2(Cc3ccccc3O2)O1` gave D3 antag -67.8, LDHA inh inactive, D3 ag inactive, PI4K2A block inactive and PI5P4K alpha inh inactive.
For CCN(CC)CCN(C(=O)c1ccc2c(c1)CCCC2)c1nc2ccc(C)cc2s1 the results were D3 antag -51.0, LDHA inh inactive, D3 ag inactive, PI4K2A block inactive and PI5P4K alpha inh inactive.
For S=c1[nH]nc(-c2cc(-c3ccccc3)n[nH]2)n1/N=C/C(Br)=C/c1ccccc1 the results were D3 antag -66.7, LDHA inh inactive, D3 ag inactive, PI4K2A block inactive and PI5P4K alpha inh inconclusive.
`CCOc1cc(/C=C2\SC(=S)N(NS(=O)(=O)c3ccc(C)cc3)C2=O)ccc1O` gave D3 antag inconclusive, LDHA inh inactive, D3 ag inactive, PI4K2A block inactive and PI5P4K alpha inh -59.
Cc1ccc2c(=O)cc(C(=O)N(Cc3ccccc3)c3ccccn3)oc2c1C was read as LDHA inh inactive.
c1cc[n+](CCC[n+]2ccccc2)cc1 was read as D3 antag inactive, LDHA inh -31!, D3 ag inactive, PI4K2A block inactive and PI5P4K alpha inh inactive.
For CC1=Nc2ccc(C)cc2/C1=C/c1c(N)n2oc(C)cc2nc1=O the results were D3 antag inactive, LDHA inh inactive, D3 ag inactive, PI4K2A block inactive and PI5P4K alpha inh inactive.
For O=C(/C=C/c1ccc([N+](=O)[O-])cc1)Nc1cccc(C(=O)Nc2ccccc2C(=O)O)c1 the results were D3 antag inactive, LDHA inh inactive, D3 ag inactive, PI4K2A block inactive and PI5P4K alpha inh -65.7.
